From PubChem BioAssay (NCI)
The panel holds about 79,000 compounds, 15% with a hit somewhere; the sample as a whole holds those more often. The source made the active and inactive calls. No stated cut-off is given here; in the data, active means growth inhibition above about 70%; inactive means the rest.

Assay: NCI Yeast Anticancer Drug Screen. Data for the cln2 rad14 strain (AID 165);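 further: 0% = growth equal to vehicle treated cultures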
Conditions: S. cerevisiae cln2 rad14 strain, at 50.0 µM (retest, dose inferred, filed as 5.0), hits give high values
Method in brief: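 Relative to vehicle controls, growth inhibition of compound-treated cln2 rad14 yeast was recorded.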

Row | SMILES | growth inhibition
1 | O=C(O)CCCCCCCCCCOc1ccc(Cl)cc1Cl | -8% (inactive)
2 | C=C(CN1CCCC1)C(=O)c1ccc(OC)cc1 | 81% (active)
3 | CNC(=O)OCc1c(COC(=O)NC)c(-c2ccc(OC)cc2)n2c1CCC2 | 43% (inactive)
4 | CCCCC(=S)N1CCN(c2ccccc2)CC1 | -14% (inactive)
5 | CCN(CC)C(=S)N/N=C/c1cc(OC)ccc1O | 62% (inactive)
6 | COc1ccc2c(c1)CN1C(CCC3c4ccccc4NC31)C2 (stereo not drawn) | 11% (inactive)
7 | CCCCC(=O)N/N=C(\C)[C@]1(O)Cc2c(O)c3c(c(O)c2[C@@H](OC2CC(N)C(O)C(C)O2)C1)C(=O)c1c(OC)cccc1C3=O (stereo partly drawn) | 89% (active)
8 | C=C1C(=O)C23OC2C1CCC(=O)C1(C)CC[C@H](OC(C)=O)C(C)(C)[C@H]1CC3O (stereo partly drawn) | 16% (inactive)
9 | Cc1nc(N)sc1N=Nc1ccc(Cl)cc1Cl | 48% (inactive)
10 | O=C(O)c1cc2c3ccccc3sc2c2ccccc12 | -3% (inactive)
11 | COc1ccc2c(c1)C(Br)CCC(Br)C2=O (stereo not drawn) | 39% (inactive)
12 | Cc1cc(OCCl)ccc1[N+](=O)[O-] | 55% (inactive)
13 | COC(=O)c1nnc(C(=O)OC)c2c1[nH]c1ccccc12 | 11% (inactive)
14 | O=S(Nc1ccccc1Br)c1ccccc1 (stereo not drawn) | 12% (inactive)
15 | Cc1c2c(c(C)c3c1OC(C)(C)CC3)OC(C)(C)CC2 | 0% (inactive)
16 | O=c1cc(CSc2ccc(Cl)cc2)occ1O | 18% (inactive)
17 | Cc1ccc2c(c1)[n+]([O-])c(N)n[n+]2[O-] | 47% (inactive)
18 | CC(=O)c1c2c(cc3c1CC1(C3)Cc3cc4c(c(C(=O)O)c3C1)CCC4)CCC2 (stereo not drawn) | 95% (active)
